In test [1] the test system is HT29 RNF43 G659fs (RNF43 659mut, CRISPR-edited). Description: cell viability activity relative to DMSO (negative = inhibition); higher = more viable cells (less growth inhibition). Conditions: 5 µM; 96 h. The procedure:
(§1)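 Broad Repurposing Library primary screen at a single dose of 5 uM. HT29 sg-Ctrl and HT29 RNF43 G659fs CRISPR-edited isogenic cells were seeded at 2500 cells/well in 384-well plates in duplicate and treated for 96 h. Viability was read by CellTiter-Glo and reported as % activity relative to DMSO, with MG132 as the positive control (negative = growth inhibition).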

The subject of test [2] is HT29 sg-Ctrl (RNF43 wildtype). Described as above. Conditions: 5 µM; 96 h. The procedure:
as §1

SMILES strings stand for the structures.

For the molecule `Nc1nc(=S)c2ncn([C@@H]3O[C@H](CO)[C@@H](O)[C@H]3O)c2[nH]1`, the cell viability activity in test [1] is -80.3%; in test [2], -76.6%.

Turning to `COc1cc(/C=C/C(=O)CC(=O)/C=C/c2ccc(O)c(OC)c2)ccc1O`, the cell viability activity in test [1] is -87.7%; in test [2], -84.2%.

With `Oc1c(Cl)cc(Cl)c(Cl)c1Cc1c(O)c(Cl)cc(Cl)c1Cl`, the cell viability activity is -49% in test [1] and -40.9% in test [2].

With `CC(C)(C)CC(C)(C)c1ccc(OCCOCC[N+](C)(C)Cc2ccccc2)cc1`, the cell viability activity in test [1] was -98.5%; in test [2], -97.2%.

Take `OC[C@H]1O[C@@H](Oc2cc(O)cc(/C=C/c3ccc(O)cc3)c2)[C@H](O)[C@@H](O)[C@@H]1O`: the values for the cell viability activity in test [1] and in test [2] were -34.4% and -36%, respectively.

For the molecule `CN(C)CCOc1ccc(/C(=C(/CCCl)c2ccccc2)c2ccccc2)cc1`, the figures for the cell viability activity in test [1] and in test [2] were -85.2% and -82.8%, respectively.

For the molecule `COc1cccc2cc(-c3nc([C@H]4CC[C@H](C(=O)O)CC4)n4ncnc(N)c34)[nH]c12`, the cell viability activity in test [1] was -50.5%; in test [2], -27.5%.

In the case of `CCN1CCN(c2ccc(C(C)(C)NC(=O)c3cc4[nH]c5ccccc5c(=O)c4cc3F)cn2)CC1`, the cell viability activity in test [1] was -45.9%; in test [2], -42.7%.

With `COc1cc(OC)c(/C=C/S(=O)(=O)Cc2ccc(OC)c(NCC(=O)O)c2)c(OC)c1`, the cell viability activity in test [1] was -58.2%; in test [2] it was -54.8%.

As to `NS(=O)(=O)C#Cc1ccccc1`, the values for the cell viability activity in test [1] and in test [2] were -68.8% and -72.2%, respectively.

For the molecule `NC(=NC1C2CC3CC(C2)CC1C3)Nc1ccc(I)cc1` (stereo unspecified), the cell viability activity was -49.5% in test [1] and -69.8% in test [2].

On to `Cc1cc(I)ccc1Nc1c(C(=O)NOCC2CC2)cc(F)c(F)c1F`, for which the values for the cell viability activity in test [1] and in test [2] were -65.5% and -71.6%, respectively.

For the molecule `COc1ccc(/C=C\c2cc(OC)c(OC)c(OC)c2)cc1O`, the values for the cell viability activity in test [1] and in test [2] were -64.6% and -58.3%, respectively.

In the case of `Cc1cc(N2CCOCC2)cc2[nH]c(-c3c(NC[C@@H](O)c4cccc(Cl)c4)cc[nH]c3=O)nc12`, the cell viability activity was -55% in test [1] and -50.5% in test [2].

In the case of `Cc1[nH]nc2ccc(-c3cncc(OC[C@@H](N)Cc4ccccc4)c3)cc12`, the cell viability activity in test [1] is -89.5%; in test [2] it was -90.7%.

Turning to `CN1CCC[C@@H]1Cc1c[nH]c2ccc(CCS(=O)(=O)c3ccccc3)cc12`, the cell viability activity in test [1] is -25.1%; in test [2] it was -27.2%.

For `CC(C)(C)c1cnc(CSc2cnc(NC(=O)C3CCNCC3)s2)o1`, the cell viability activity in test [1] and in test [2] was -81.8% in each case.

On to `CC(C)(C)c1nc(-c2cccc(NS(=O)(=O)c3c(F)cccc3F)c2F)c(-c2ccnc(N)n2)s1`, for which the values for the cell viability activity in test [1] and in test [2] were -69.4% and -68.4%, respectively.

Consider `CCOc1ccccc1OC(c1ccccc1)C1CNCCO1` (stereo unspecified), for which the values for the cell viability activity in test [1] and in test [2] were -30.5% and -58.7%, respectively.

As to `CC(C)(C)c1[nH]cnc1/C=c1\[nH]c(=O)/c(=C/c2ccccc2)[nH]c1=O`, the cell viability activity is -55.7% in test [1] and -54% in test [2].

Turning to `CN(C)c1ccc(C(=C2C=CC(=[N+](C)C)C=C2)c2ccc(N(C)C)cc2)cc1`, the cell viability activity was -96.3% in test [1] and -89.3% in test [2].

On to `CCc1cnn2c(NCc3ccc[n+]([O-])c3)cc(N3CCCC[C@H]3CCO)nc12`, for which the cell viability activity is -88.2% in test [1] and -84.3% in test [2].

Regarding `CC(C)[C@H]1c2ccc(F)cc2CC[C@@]1(CCN(C)CCCc1nc2ccccc2[nH]1)OC(=O)C1CC1`, the results for the cell viability activity in test [1] and in test [2] were -90% and -90.4%, respectively.

On to `CCOc1cc(C(=O)N2CCC(N3CCN(C)CC3)CC2)ccc1Nc1ncc2c(n1)N(C1CCCC1)c1ccccc1C(=O)N2C`, for which the cell viability activity in test [1] is -64.4%; in test [2], -65.5%.

For `Cn1cc(C2=C(c3cn(CCCSC(=N)N)c4ccccc34)C(=O)NC2=O)c2ccccc21`, the cell viability activity in test [1] was -81.3%; in test [2], -73.6%.

For the molecule `C1=N/C2=N/c3ccc(OCCN4CCCC4)c(c3)COC/C=C/COCc3cccc(c3)C(=C1)N2`, the cell viability activity in test [1] is -41.5%; in test [2] it was -31.8%.

In the case of `Cc1nnc(C[C@@H]2C=C(c3ccc(Cl)cc3)c3ccccc3-n3c(C)nnc32)o1`, the cell viability activity in test [1] was -63.5%; in test [2] it was -64.7%.

For `O=[N+]([O-])c1ccc2c(c1)S(=O)(=O)C=C2`, the cell viability activity was -95% in test [1] and -91% in test [2].

Turning to `Cc1cccc(Nc2nc(-c3ccncc3)cs2)c1`, the cell viability activity in test [1] was -85.7%; in test [2] it was -55.8%.

As for `CC(C)(N)c1cc(C(=O)N[C@@H]2CCc3ccc(Oc4ccnc5c4CCC(=O)N5)cc3C2)cc(C(F)(F)F)c1`, the cell viability activity in test [1] is -57.8%; in test [2], -59.3%.

As for `COc1cc2ncn(-c3cc(OCc4ccccc4C(F)(F)F)c(C(N)=O)s3)c2cc1OC`, the cell viability activity was -72.5% in test [1] and -65.4% in test [2].

For the molecule `COc1ccc(CCCOC(Cn2ccnc2)c2ccc(OC)cc2)cc1` (stereo unspecified), the cell viability activity in test [1] was -67.2%; in test [2], -31.3%.

As for `COc1cc(Nc2c(C#N)cnc3cc(OCCCN4CCN(C)CC4)c(OC)cc23)c(Cl)cc1Cl`, the cell viability activity is -96.5% in test [1] and -97.9% in test [2].

For the molecule `O=C1NCN(c2ccccc2)C12CCN(CCCC(c1ccc(F)cc1)c1ccc(F)cc1)CC2`, the results for the cell viability activity in test [1] and in test [2] were -27.2% and -69.5%, respectively.

For the molecule `CC(C)Oc1ccc(C(=O)N[C@H](CNC(=O)CN(C)C)Cc2ccc(-c3cn4cccc([C@H](C)O)c4n3)cc2)cc1Cl`, the cell viability activity in test [1] was -54.6%; in test [2], -59.4%.

For `Cc1cc(OCc2nc(-c3ccccc3Cl)cs2)ccc1OCC(=O)O`, the results for the cell viability activity in test [1] and in test [2] were -41.6% and -31.1%, respectively.

For the molecule `CN(C)CCOc1ccc(-c2nc(-c3ccc4c(c3)CC/C4=N\O)c(-c3ccncc3)[nH]2)cc1`, the cell viability activity was -28.5% in test [1] and -37.9% in test [2].

Take `CCCCCCCCN=c1ccn(CCCCCCCCCCn2ccc(=NCCCCCCCC)cc2)cc1`: the cell viability activity in test [1] is -94.6%; in test [2], -92.1%.

The values are drawn from the supplement of paper PMC9177965.
